From PubChem BioAssay
Only some compounds are listed: those with a hit (about 19% of all), similar ones and a draw of the others.
ELG1 DNA repair = qHTS screen for small molecules that inhibit ELG1-dependent DNA repair in human embryonic kidney (HEK293T) cells expressing luciferase-tagged ELG1 | AID 504467, 2011 | hit rate 2.3% among 330,000 | Potency, µM (series often up to 46.1 µM), for the others: at the top dose activity change, negative = inhibition, usual class: inhibitors | HEK293T ELG1-luciferase reporter, luminescence, 16 h; DNA damage induced by 5-fluorouridine; also: potency is read from the fitted curve at half-maximal effect; nearly all actives have a fitted effect of over 55% in size
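5-Fluorouridine DNA damage + compound/DMSO, 2,000 cells/well, 16 h, 37 °C/5% CO2. ONE-Glo, 30 min RT, luminescence. Readout = decrease in reporter signal.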
DT40 TDP1 no CPT = qHTS for Inhibitors of human tyrosyl-DNA phosphodiesterase 1 (TDP1): qHTS in cells in absence of CPT; Potency, µM (doses to about 46.2 µM), for the others: top-dose activity change, negative = growth inhibition, most hits filed as inhibitors; hit rate 15% among 420,000; DT40 Tdp1-/- hTDP1 cells, no CPT, ATP luminescence, 48 h; also: potency is read from the fitted curve at half-maximal effect; nearly all actives have a fitted effect of over 55% in size
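Growth of hTDP1-complemented DT40 Tdp1-knockout cells is measured by ATP luminescence after at least 48 hr compound exposure at 37 °C, with DMSO substituting for the 20 nM CPT used in the parallel screen.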
TDP1 block = qHTS Assay for Inhibitors of Tyrosyl-DNA Phosphodiesterase (TDP1); hit rate 0.28% among 350,000; Potency, µM (highest dose often 130 µM), without a hit: top-dose activity change, negative = inhibition, usual class: inhibitors; Tyrosyl-DNA phosphodiesterase 1 (Homo sapiens), Q9NUW8; recombinant TDP1, AlphaScreen DNA substrate cleavage; also: potency is read from the fitted curve at half-maximal effect; nearly all actives have a fitted effect of over 40% in size
Target sequence (Q9NUW8 whole entry, looked up): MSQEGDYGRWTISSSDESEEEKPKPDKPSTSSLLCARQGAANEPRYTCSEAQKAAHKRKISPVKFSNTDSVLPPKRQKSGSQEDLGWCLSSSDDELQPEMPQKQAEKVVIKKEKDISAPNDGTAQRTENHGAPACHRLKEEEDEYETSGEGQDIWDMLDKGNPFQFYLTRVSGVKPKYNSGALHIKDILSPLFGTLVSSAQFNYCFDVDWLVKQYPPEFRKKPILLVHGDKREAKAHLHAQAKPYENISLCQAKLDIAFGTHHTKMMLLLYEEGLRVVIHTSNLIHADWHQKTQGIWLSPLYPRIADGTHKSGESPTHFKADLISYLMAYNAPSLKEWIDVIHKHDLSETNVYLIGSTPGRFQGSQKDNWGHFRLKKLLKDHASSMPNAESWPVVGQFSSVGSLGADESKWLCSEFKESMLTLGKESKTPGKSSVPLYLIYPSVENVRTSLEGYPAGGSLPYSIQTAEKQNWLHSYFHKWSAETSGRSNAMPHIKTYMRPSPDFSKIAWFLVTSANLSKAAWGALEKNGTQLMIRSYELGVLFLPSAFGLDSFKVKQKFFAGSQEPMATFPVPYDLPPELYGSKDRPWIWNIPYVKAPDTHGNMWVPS
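Compounds were preincubated with Tdp1 (1 nM final) for 15 min at room temperature before substrate (15 nM final) started a 5 min reaction; beads (10 ug/ml final) were then added for 10 min before AlphaScreen detection.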
TDP1 cell CPT = qHTS for Inhibitors of human tyrosyl-DNA phosphodiesterase 1 (TDP1): qHTS in cells in presence of CPT | chicken DT40 Tdp1-/-;hTDP1 cells + 20 nM CPT, ATP luminescence, 48 h | Potency, µM (titrated, usually from 46.2 µM), for inactives: top-dose activity change, negative = growth inhibition, hits mostly inhibitors | hit rate 12% among 420,000 | AID 686979, 2013; also: potency is read from the fitted curve at half-maximal effect; nearly all actives have a fitted effect of over 55% in size
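Chicken DT40 Tdp1-/- cells stably complemented with human TDP1 were seeded at 400 cells/well in medium containing 20 nM camptothecin, exposed to pin-transferred compounds, and grown at 37 °C for at least 48 hr. Viability was read as ATP luminescence.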
Giardia killer = Small Molecules that selectively kill Giardia lamblia: qHTS; hit rate 0.15% among 340,000; activity change, % at 7.66 µM, hits read low; Giardia lamblia trophozoite viability; in the data active = activity change below about -80%; inconclusive = between about -30% and that limit;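 also: parasites exposed to compound for two days anaerobically before the ATP read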
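Each well holds 100 Giardia trophozoites and compound. After two days (48 hrs) at 37 deg C in anaerobic conditions, ATP is quantified by luminescence.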
IL1B secr inh = qHTS for Inhibitors of Inflammasome Signaling: IL-1-beta AlphaLISA Primary Screen. THP-1 LPS/ATP IL-1B secretion, AlphaLISA, 16 h; stronger effect = lower value. activity change, % at 57.5 µM. hit rate 4.7% among 360,000. AID 743279, 2014; in the data active = activity change below about -50%; inconclusive = mostly about -30% to -49%
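THP-1 cells pretreated 1 hr with compounds (up to 57.5 uM final), then stimulated with LPS (250 ng/mL final) plus ATP (1.25 mM final); secreted IL-1B measured by AlphaLISA after 16 hr, decreased signal indicating inhibition.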
Numbers without * were called inactive; u = inconclusive; x = no result shown; [ ] = another dose, or the depositor's remark. Unless noted, calls follow the shape of the dose curve; as a rule, active = well fitted curve in the direction sought with a large enough effect; inconclusive = small, poorly fitted or top-dose-only effect, or another doubt; inactive = no such curve, though single readings can be large; an effect the other way counts as inactive or inconclusive. % is scaled to controls: 0 for no effect and ±100 for the full control effect.

SMILES	ELG1 DNA repair	DT40 TDP1 no CPT	TDP1 block	TDP1 cell CPT	Giardia killer	IL1B secr inh
Cc1cccc(CC(=O)N2CCC(n3nccc3NC(=O)C3CC3)CC2)c1	2%	14%	4%[56.1 µM]	21%	12	-21
COc1ccc(-c2nnc(SCC(=O)Nc3cccc(C(F)(F)F)c3)nc2-c2ccc(OC)cc2)cc1	x	18µM*	6%	u	x	x
COc1ccc(CC(=O)Nc2cccc(S(=O)(=O)N3CCCC3)c2)cc1OC	u	18µM*	0%	15µM*	5	-15
CCOc1ccccc1NC(=O)Cn1c(=O)n(CCCC(=O)NCCc2ccc(C)cc2)c(=O)c2ccccc21	x	-13%	7%	-2%	x	x
CCOC(=O)C1=C(C)NC(C)=C(C(=O)OCC)C1c1cccc([N+](=O)[O-])c1	x	23µM*	x	u	x	-2
O=C(Nc1ccc(Cl)c(C(F)(F)F)c1)c1cc2nc(-c3ccc4c(c3)OCO4)cc(C(F)(F)F)n2n1	x	-20%	7%	1%	x	x
CCC(=O)Nc1ccc(C=C(C(C)=O)C(C)=O)cc1	u	u	x	u	19	-6
CN(C)c1ccc2c(=O)c3ccccc3oc2n1	x	u	x	-31%	x	15
CCN(CC)c1ccc(NC(=O)c2ccccc2Br)cc1S(=O)(=O)Nc1ccccc1OC	-4%	10µM*	3%	12µM*	24	-60*
O=[N+]([O-])c1cccc2nc3ccccc3c(NCCCn3ccnc3[N+](=O)[O-])c12	x	0.18µM*	x	0.15µM*	-95*	-102*
NOCc1ccccc1	x	x	-2%	x	x	x
CCCNC(=O)COc1ccc(-c2nn(C)c(=O)c3ccccc23)cc1	-20%	21µM*	x	u	-17	16
COc1ccc(/C=C/C(=O)N/C(=C\c2ccco2)C(=O)NCCc2nc3ccccc3[nH]2)cc1	u	18µM*	6%	21µM*	-9	0
Cc1ccc(CCNc2nc3c(S(=O)(=O)c4ccc(C)cc4)nnn3c3ccsc23)cc1	x	-26%	0%	-16%	x	x
O=C(NCc1ccccc1)C1C(c2ccc3c(c2)OCO3)=Nc2ccccc2N1C(=O)c1ccccc1 (configuration not stated)	x	15µM*	x	23µM*	x	-1
CCc1sc(C(=O)Nc2ccccc2N2CCOCC2)cc1C	-10%	u	3%	23µM*	-15	-13
CCCOc1ccc(F)cc1-c1cc(C(=O)NCc2ccc(C(F)(F)F)cc2)[nH]n1	x	16µM*	x	u	x	-8
Cc1cc2nc(C(C)(C)C)c(Cc3ccsc3)n2c(C)c1Br	x	u	x	u	x	69
C[C@@H]1CN([C@H](C)CO)C(=O)c2cccc(NC(=O)NC3CCCCC3)c2O[C@@H]1CN(C)C(=O)Nc1ccc(C(F)(F)F)cc1	-22%	u	3%	16µM*	0	-67*
CC1CCN(C(=S)NC(=O)c2ccc(C(C)(C)C)cc2)CC1	2%	u	6%	23µM*	-8	0
Cc1ccc(N2C(=O)N(CC(=O)Nc3c(C)cc(C)cc3Cl)C(=O)C2C)cc1 (configuration not stated)	11%	-27%	x	u	-8	-13
Cc1ccc2c(c1)sc(C)[n+]2CCCS(=O)(=O)[O-]	15%	-6%	-2%	-1%	-14	-1
CCCC(=O)N1CCN(c2ccc(NC(=O)c3cc4ccccc4o3)cc2Cl)CC1	2.3µM*	3.7µM*	7%	3.3µM*	2	-111*
Cc1cccc(C)c1NC(=O)Cn1cc(C(=O)c2ccco2)c2ccccc21	x	u	-1%	u	x	x
O=C(CSc1nnc(-c2ccco2)o1)c1ccccc1Cl	u	18%	0%	-13%	-4	-8
SMILES	ELG1 DNA repair	DT40 TDP1 no CPT	TDP1 block	TDP1 cell CPT	Giardia killer	IL1B secr inh
CCc1nc(N2CCCCC2)c2oc3ccccc3c2n1	x	u	-1%	u	-9	-8
COC(=O)[C@H]1C[C@H](OC(=O)Nc2cccs2)[C@@]2(O)CN(S(=O)(=O)c3ccc(C)cc3)CC2[C@H]1C(=O)OC (some centres not stated)	x	u	x	u	x	-56*
Cc1ccc(NC(=O)CN(C)C(=O)c2cc(-c3cccs3)nn2-c2ccccc2)cc1	u	u	2%	u	-13	-52*
Cc1coc2c(C)c3oc(=O)c(CC(=O)NCCc4ccc(Cl)cc4)c(C)c3cc12	x	u	2%	u	x	x
Cc1cc(/C=N\NC(=O)COc2cccc3cccnc23)c(C)n1-c1ccc(Br)cc1	-15%	-20%	11%	u	28	-7
c1ccc(CCCN2CCN(c3ccccn3)CC2)cc1	24%	0%	x	-9%	-19	-9
COc1ccc(-c2ccc(C(=O)Nc3cccc(C(F)(F)F)c3)c3occc23)c(C)c1	x	21µM*	x	23µM*	x	-3
Cc1cccc(C)c1-n1nnnc1-c1nc2cc(Br)ccc2[nH]c1=O	x	-29%	x	u	x	-4
O=C1C(=O)c2c(ccc3ccccc23)-c2ccccc21	x	0.52µM*	x	0.58µM*	0	-87*
CC(=O)/C=C(\C)N=Nc1c(O)[nH]c2ccccc12	u	-4%	10%	9%	28	-7
CCOC(=O)CNS(=O)(=O)c1cc(-c2nn(C)c(=O)c3ccccc23)ccc1C	-3%	u	50µM*	u	3	-92*
